From PubChem BioAssay (NCATS) come the findings set out here.

Each structure is given as a SMILES string. Inconclusive results are not listed. Entries that show only a call come without a potency. The source made the active and inactive calls. Calls follow the shape of the dose curve; as a rule, active = well fitted inhibition curve with a large enough effect; inconclusive = small, poorly fitted or top-dose-only effect; inactive = flat fitted curve, though single readings scatter.
Potency is read from the fitted curve at half-maximal effect.

For this experiment, the system named is MCC-26. Nature of the experiment: qHTS assay to identify novel small-molecules to repurpose for Merkel cell carcinoma treatment (AID 1296009). Also: nearly all actives have a fitted effect of over 60% in size. As to conditions: MCC and control cell lines, CellTiter-Glo viability, 72 h; series mostly up to 46 µM. The source says:
MCC is a rare and aggressive neuroendocrine skin cancer with limited treatment options. Approximately 80% of MCCs have the Merkel cell polyomavirus (MCPyV) DNA integrated into the host genome (virus-positive: VP-MCC) and viral oncogenes drive oncogenesis. The remaining MCCs are virus-negative (VN-MCC) and are caused by UV mutagenesis. To identify novel treatments for VP-MCC and/or VN-MCC we screened three VP-MCC cell lines (WAGA, MKL-1, MKL-2), three VN-MCC cell lines (MCC-13, MCC-26, UISO), and four immortalized, non-transformed control cell lines (HaCaT, HEK293T, CRL7250, NIH-3T3) against ~2,400 compounds in the NCGC Pharmaceutical Collection (NPC) and ~1,900 compounds in the Mechanism Interrogation PlatE (MiPE). Using cell viability as a readout (CellTiter-Glo assay) we found both overlapping and distinct drugs that can be repurposed for the treatment of VP-MCC and VN-MCC.
A high-throughput screen was conducted in 1536-well white flat bottom plates (Corning) on a Kalypsys robotic system. Cell lines WAGA, MKL-1, MKL-2, MCC-13, MCC-26, UISO, HaCaT, HEK293T, CRL7250, and NIH-3T3 were screened against 2 small molecule annotated drug libraries NPC and MIPE in dose response (8 and 11 pt. respectively) measuring cell viability after 72 hours of incubation. […] A 1,536 pintool (Kalypsys) was used to transfer 23 nL of compound in DMSO to the 1,536-well assay plates. After 72 hr incubation at 37 degree celsius, 2.5 uL of CellTiter-Glo (Promega) was dispensed into each well using a BiorapTR. Plates were incubated at room temperature for 10 min, transferred to a ViewLux (PerkinElmer) and the luminescence was recorded using an exposure time of 2 seconds. Relative luminescence units (RLUs) were normalized to in-plate controls (no cells as a positive (cytotoxicity) control, DMSO as negative control) and the normalized data was processed using NCATS in-house software.
For orientation: qHTS replaces the single test concentration by a dilution series.
As to `CCNc1cc(NC2CCC(O)CC2)nc(Nc2ccc3c(ccn3Cc3ccccc3)c2)n1` (stereo not given), the Potency entry is “inactive”. The entry for `Cn1cc(C=C2C(=O)Nc3cccnc32)c2ccccc21` is “inactive”; for `CN(C)Cc1ccc(-c2nc3cccc4c3n2CCNC4=O)cc1` it is “inactive”. With `Nc1ncnc2c1nc(Cl)n2[C@@H]1O[C@H](CO)[C@@H](O)[C@@H]1O` the entry was “inactive”; with `COc1ccc(-c2oc3c(CC=C(C)C)c(OC4O[C@H](CO)[C@@H](O)[C@H](O)[C@@H]4O)cc(O)c3c(=O)c2OC2O[C@@H](C)[C@H](O)[C@@H](O)[C@@H]2O)cc1` (stereo not given in full), “inactive”; with `CC[C@@H]1C=C(C)C[C@H](C)C[C@H](OC)[C@H]2O[C@@](O)(C(=O)C(=O)N3CCCC[C@@H]3C(=O)O[C@H](C(C)=C[C@@H]3CC[C@H](Cl)[C@H](OC)C3)[C@H](C)[C@@H](O)CC1=O)[C@H](C)C[C@H]2OC`, “inactive”. The entry for `Clc1ccc(-c2nc3sccn3c2C=NOCc2ccc(Cl)c(Cl)c2)cc1` is “inactive”; for `O=C(O)[C@H]1O[C@H](Oc2cc3oc(-c4ccccc4)cc(=O)c3c(O)c2O)[C@H](O)[C@@H](O)[C@H]1O` it is “inactive”; for `O=c1c(O)c(-c2ccc(O)cc2)oc2cc(O)cc(O)c12` it is “inactive”. `CC1(C)S[C@H]2[C@H](NC(=O)[C@@H](N)c3ccc(O)cc3)C(=O)N2[C@@H]1C(=O)O`: the Potency result was “inactive”. The entry for `C[N+]1(C)[C@@H]2CC(OC(=O)[C@H](CO)c3ccccc3)C[C@H]1[C@H]1O[C@@H]12` (stereo not given in full) is “inactive”; for `CC(C(=O)O)c1ccc(-c2ccccc2)c(F)c1` (stereo not given) it is “inactive”; for `C=CCc1ccc(O)c(-c2ccc(O)c(CC=C)c2)c1` it is “inactive”. The figure for `Oc1ccc(C2=Cc3ccc(O)cc3OC2)cc1` is 20.9 µM (active). With `CC1(C)O[C@H]2C[C@@H]3[C@H]4CCC5=CC(=O)C=C[C@]5(C)[C@@]4(F)[C@@H](O)C[C@]3(C)[C@]2(C(=O)CO)O1` the entry was “inactive”. `CC=C(C)C(=O)O[C@H]1C(C)=C[C@]23C(=O)[C@@H](C=C(CO)[C@@H](O)[C@]12O)[C@H]1[C@@H](C[C@H]3C)C1(C)C`: the Potency result was “inactive”.

Take `C[C@]12CCC3c4ccc(O)cc4CCC3C1CCC2=O` (stereo not given in full): the Potency entry was “inactive”. The entry for `COc1cc(Nc2ncc(F)c(Nc3ccc4c(n3)NC(=O)C(C)(C)O4)n2)cc(OC)c1OC` is “inactive”; for `CCn1c(C(=O)N(C2CC2)C2CC2)cc2c3c(ncn3C)c(Nc3cc(C)n(C)n3)nc21` it is “inactive”; for `CO[C@H]1C=CC=C(C)C(=O)NC2=CC(=O)C(NCCN(C)C)=C(C[C@@H](C)C[C@H](OC)[C@@H](O)[C@@H](C)C=C(C)[C@@H]1OC(N)=O)C2=O` it is 3.72 µM (active). With `CC=CC(=O)N(CC)c1ccccc1C` the entry was “inactive”; with `Cc1nnc(C(C)C)n1C1C[C@H]2CC[C@@H](C1)N2CC[C@H](NC(=O)C1CCC(F)(F)CC1)c1ccccc1` (stereo not given in full), “inactive”.

On to `O=C(NCc1ccncc1)C12C[C@H]3C[C@@H](C1)CC(c1ccc(Cl)cc1)(C3)C2`, for which the Potency entry is “inactive”. With `CCN(CC)CCNC(=O)c1ccc(N)cc1` the entry was “inactive”.

`O=C(NCCN1CCOCC1)c1ccc(Cl)cc1`: the Potency entry is “inactive”.

As to `CO[C@H]1C(=O)[C@]2(C)[C@@H](OC)C[C@H]3OC[C@@]3(OC(C)=O)[C@H]2[C@H](OC(=O)c2ccccc2)[C@]2(O)C[C@H](OC(=O)[C@H](O)[C@@H](NC(=O)OC(C)(C)C)c3ccccc3)C(C)=C1C2(C)C`, the Potency result was “inactive”.

`O=C(N[C@@H](c1ccccc1)[C@@H]1CCCCN1)c1cccc(C(F)(F)F)c1Cl`: the Potency result was “inactive”. Regarding `CC(=O)Oc1cc2c(s1)CCN(C(C(=O)C1CC1)c1ccccc1F)C2` (stereo not given), the Potency entry is “inactive”. With `COc1cc2nc(-c3ccc(N4CCN(C)CC4)cc3)nc(NCCN3CCOCC3)c2cc1OC` the figure was 9.35 µM (active). The entry for `CC(C)(C)NC(=O)Nc1cccc(Nc2ncc(F)c(NC(C)(C)CO)n2)c1` is “inactive”. The entry for `CC(=O)CCCCn1c(=O)c2c(ncn2C)n(C)c1=O` is “inactive”; for `CC=CC[C@@H](C)C(=O)[C@H]1C(=O)N[C@@H](C(C)C)C(=O)N(C)CC(=O)N(C)[C@@H](CC(C)C)C(=O)N[C@@H](C(C)C)C(=O)N(C)[C@@H](CC(C)C)C(=O)N[C@@H](C)C(=O)N[C@H](C)C(=O)N(C)[C@@H](CC(C)C)C(=O)N(C)[C@@H](CC(C)C)C(=O)N(C)[C@@H](C(C)C)C(=O)N1C` it is “inactive”. Take `O=C1C(Cl)=C(NCCN2CCOCC2)C(=O)c2ncccc21`: the Potency is 8.33 µM (active). With `O=C(O)c1ccc(-c2cc3cccnc3c(-c3ccc4nonc4c3)n2)cc1` the entry was “inactive”; with `CCOc1ccc(Nc2nc(-c3c(C)nc4ccccn34)cs2)cc1`, 0.0526 µM (active).

Regarding `NC(=O)c1ccc2nc(-c3ccc(Oc4ccc(Cl)cc4)cc3)[nH]c2c1`, the Potency entry was “inactive”.

`Clc1ccc(C(c2ccc(Cl)cc2)n2cc[n+](CC(OCc3ccc(Cl)cc3Cl)c3ccc(Cl)cc3Cl)c2)cc1` (stereo not given): the Potency entry is “inactive”. For `CC(C)(C)C(=O)Oc1ccc2c(c1)nc(NC(=O)c1cccc([N+](=O)[O-])c1)n2CCCO`, the Potency result was “inactive”.

As for `CCCCC1C(=O)N(c2ccccc2)N(c2ccccc2)C1=O`, the Potency result was “inactive”. As for `CN(C)c1cc(NC(=O)CNC(C)(C)C)c(O)c2c1C[C@@H]1C[C@H]3[C@H](N(C)C)C(=O)C(C(N)=O)=C(O)[C@@]3(O)C(=O)C1=C2O`, the Potency entry was “inactive”.
